# The panel holds about 83,000 compounds, 20% with a hit somewhere; the sample as a whole holds those more often.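 Single-concentration screen, 48 h exposure, 96-well plates. Endpoint: percent growth. Below 10 = active.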 The source made the active and inactive calls.
# System: CCRF-CEM leukemia
# Assay: NCI-60 one-dose screen, 48 h (100 = growth as untreated, 0 = no growth, -100 = all killed)
# Details: 10 µM
row,Structure (SMILES),growth
1,CC1(C)NC(=S)NC1=O,88.2% (inactive)
2,O=C1C=C(OCC=C(C(F)(F)F)C(F)(F)F)c2ccccc2C1=O,-33.9% (active)
3,CCOC1=C(Cl)C(=O)C(OCC)=C(Cl)C1=O,9.18% (active)
4,Oc1ccc(Br)cc1/C=N/NC(=S)NC12CC3CC(CC(C3)C1)C2,-21.1% (active)
5,COc1cc(N2C(=O)C=CC2=O)ccc1N1C(=O)C=CC1=O,18.9% (inactive)
6,c1cc[c]([Bi]([c]2ccccc2)[c]2ccccc2)cc1,86.5% (inactive)
7,O=C(CN1C(=O)NC(c2ccccc2)(c2ccccc2)C1=O)c1ccc(N2CCCC2)cc1,98.9% (inactive)
8,CNc1ccc(Nc2ccc(S(=O)(=O)O)cc2)c2c1C(=O)c1ccccc1C2=O,89.2% (inactive)
9,Cc1ccc(S(=O)(=O)NC(CCC(=O)Nc2ccccc2)C(=O)Nc2ccccc2)cc1 (configuration not stated),5.4% (active)
10,COC1(OC)N=C(N)C2(C#N)C3(C(=O)Nc4ccccc43)C12C#N (configuration not stated),77.8% (inactive)
11,Cn1c2ccccc2c2ccccc21,92.5% (inactive)
12,Oc1ccc([S+](c2ccc(O)cc2)c2ccc(O)cc2)cc1,100% (inactive)
13,Nc1cc(N)c2nc(-c3ccccc3)c(NCCc3ccc(Cl)c(Cl)c3)nc2c1,-66.1% (active)
14,COC(=O)Nc1nc2ccc(C(=O)c3ccccc3N(C)C3COC3)cc2[nH]1,8.11% (active)
15,CCOP1(=O)CC(C)=C(Cl)C(P(=O)(O)O)C1 (configuration not stated),-35.6% (active)
16,CCCCCCCCC1OC1CCCCCCCC(=O)O (configuration not stated),93% (inactive)

# System: MOLT-4 leukemia
# Assay: as above
# Details: 10 µM unless noted
row,Structure (SMILES),growth
1,CC(C)(CNC1CCCCC1)OC(=O)c1ccccc1,93.8% (inactive)
2,COC(=O)c1ccc2[nH]c(O)c(C(=Nc3ccc(N(C)C(=O)CN4CCN(C)CC4)cc3)c3ccc4c(c3)OCO4)c2c1,0.682% (active)
3,O=C(/C=C\c1ccc(NCc2ccc(C(=O)O)cc2)cc1)CCl,6.28% (active)
4,CCCCCCC(C)N(CC(C)(C)O)C(=O)c1ccc([N+](=O)[O-])cc1 (configuration not stated),90.4% (inactive)
5,C=CN(C)S(C)(=O)=O,30.1% (inactive)
6,CCCCCCC(C(=O)OCC)(C(=O)OCC)C1CCCCCC1,104% (inactive)
7,CCOC(=O)NC1=NCC(C)(C)S1,83.8% (inactive)
8,Cc1ccc2c(c1)C(=O)CCS2,118% (inactive)
9,S=C(N/N=C/c1cc(Cl)cc(Cl)c1)NC12CC3CC(CC(C3)C1)C2,94.1% (inactive)
10,COC(=O)C(N)CC(C)C (configuration not stated),91.9% (inactive)
11,O=C(Nc1ccc(Cl)c(Cl)c1)O/N=C\c1c(Cl)ccc([N+](=O)[O-])c1Cl,-32.9% (active)
12,O=C(/C=C/c1ccc(Cl)cc1)c1ccc(Cl)cc1,81% (inactive)
13,O=C(Nc1cccc(Cn2c(=O)[nH]c3ccc(Oc4ncccn4)cc3c2=O)c1)c1cccc(F)c1,54.7% (inactive)
14,CC(=O)c1ccc2c(c1)c1ccccc1n2C,82% (inactive)
15,CCC(C)CC(N)O (configuration not stated),106% (inactive)
16,COc1cc2ncnc(-n3ncc4cc(NC(=O)Nc5ccccc5)ccc43)c2cc1OC,3.89% (active)

row,Structure (SMILES),growth
1,O=C(O)CS(=O)c1ccc(Cl)cc1 (configuration not stated),90.5% (inactive)
2,O=C1C(=O)c2ccccc2C(O)=C1CCCc1ccc(Oc2ccccc2)cc1,50.3% (inactive)
3,O=C1C(Br)=CC2C1C1C3CCC3C2(Br)C12OCCO2 (configuration not stated),15.7% (inactive)
4,CC1(C)NC(=S)NC1=O,90.8% (inactive)
5,CCCCCCCCCCC1OC(C)CC(C)O1 (configuration not stated),86.7% (inactive)
6,O=C1C=C(OCC=C(C(F)(F)F)C(F)(F)F)c2ccccc2C1=O,-36.9% (active)
7,CCOC1=C(Cl)C(=O)C(OCC)=C(Cl)C1=O,88.1% (inactive)
8,O=C(NCCO)C(F)(F)F,99.3% (inactive)
9,Oc1ccc(Br)cc1/C=N/NC(=S)NC12CC3CC(CC(C3)C1)C2,1.75% (active)
10,COc1cc(N2C(=O)C=CC2=O)ccc1N1C(=O)C=CC1=O,100% (inactive)
11,c1cc[c]([Bi]([c]2ccccc2)[c]2ccccc2)cc1,108% (inactive)
12,O=C(CN1C(=O)NC(c2ccccc2)(c2ccccc2)C1=O)c1ccc(N2CCCC2)cc1,70.5% (inactive)
13,CC(O)CN(CCO)CCN(CCO)CC(C)O (configuration not stated),100% (inactive)
14,CNc1ccc(Nc2ccc(S(=O)(=O)O)cc2)c2c1C(=O)c1ccccc1C2=O,106% (inactive)
15,Cc1ccc(S(=O)(=O)NC(CCC(=O)Nc2ccccc2)C(=O)Nc2ccccc2)cc1 (configuration not stated),8.8% (active)
